Columns and labels:
Test in all cases: DAPPL (digital affinity profiling via proximity ligation, sequencing); 10 mM Tris-HCl pH 7.5, 50 mM NaCl, 1 mM DTT, 4% glycerol, room temperature, 30 min; GST-TFs on glutathione beads, 16-mer random dsDNA library, 0.1% formaldehyde crosslink after washing; high values mean tight binding
FLI1 = molecular target: T1, FLI1 (Homo sapiens, UniProt Q01543 1-452); conditions: protein: recombinant; tags: N-terminal GST; dsDNA, one strand shown
T1 sequence: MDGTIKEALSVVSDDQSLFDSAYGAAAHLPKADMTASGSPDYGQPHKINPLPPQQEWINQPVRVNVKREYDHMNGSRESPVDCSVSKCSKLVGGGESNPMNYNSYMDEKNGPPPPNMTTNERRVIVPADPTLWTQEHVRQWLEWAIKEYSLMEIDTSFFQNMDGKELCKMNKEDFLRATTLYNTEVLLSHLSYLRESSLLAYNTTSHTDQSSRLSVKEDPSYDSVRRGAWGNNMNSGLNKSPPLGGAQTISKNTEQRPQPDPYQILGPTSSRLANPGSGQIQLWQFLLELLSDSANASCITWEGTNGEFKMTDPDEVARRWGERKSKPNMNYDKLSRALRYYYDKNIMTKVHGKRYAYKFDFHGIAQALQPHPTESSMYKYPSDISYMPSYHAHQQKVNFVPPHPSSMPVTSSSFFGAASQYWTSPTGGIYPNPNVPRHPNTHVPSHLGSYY
In short: (§1)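 Human transcription factors fused to GST were expressed in yeast, captured on glutathione beads, given DNA barcodes and pooled with a GST-only negative control. Pools were incubated with 200 nmole of a 16-mer random double-stranded DNA library in Tris/NaCl/DTT/glycerol buffer at room temperature for 30 min. They were then washed, crosslinked with 0.1% formaldehyde, proximity-ligated (BsaI/T4 ligase, 1 h, 37 °C), PCR-amplified and sequenced on an Illumina NextSeq500. Binding signal is each 6-mer's read frequency for a factor divided by its frequency for the GST control.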

ELK1 = molecular target: T2, ELK1 (Homo sapiens, UniProt P19419 1-428); conditions: protein: recombinant; tags: N-terminal GST; dsDNA, one strand shown
T2 sequence: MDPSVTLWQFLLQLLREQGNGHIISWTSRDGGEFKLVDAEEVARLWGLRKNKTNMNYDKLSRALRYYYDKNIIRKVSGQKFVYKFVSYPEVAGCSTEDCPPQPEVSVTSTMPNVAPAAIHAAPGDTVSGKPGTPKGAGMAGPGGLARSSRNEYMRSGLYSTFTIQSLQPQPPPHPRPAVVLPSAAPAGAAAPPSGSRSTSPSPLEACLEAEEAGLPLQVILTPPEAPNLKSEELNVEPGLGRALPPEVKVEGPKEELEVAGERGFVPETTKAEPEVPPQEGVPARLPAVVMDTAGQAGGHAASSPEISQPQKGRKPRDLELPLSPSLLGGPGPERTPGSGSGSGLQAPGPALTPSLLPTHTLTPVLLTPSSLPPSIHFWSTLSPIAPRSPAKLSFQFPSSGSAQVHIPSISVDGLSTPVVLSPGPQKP
In short: as §1

GABPA = molecular target: T3, GABPA (Homo sapiens, UniProt Q06546 1-454); conditions: protein: recombinant; tags: N-terminal GST; dsDNA, one strand shown
T3 sequence: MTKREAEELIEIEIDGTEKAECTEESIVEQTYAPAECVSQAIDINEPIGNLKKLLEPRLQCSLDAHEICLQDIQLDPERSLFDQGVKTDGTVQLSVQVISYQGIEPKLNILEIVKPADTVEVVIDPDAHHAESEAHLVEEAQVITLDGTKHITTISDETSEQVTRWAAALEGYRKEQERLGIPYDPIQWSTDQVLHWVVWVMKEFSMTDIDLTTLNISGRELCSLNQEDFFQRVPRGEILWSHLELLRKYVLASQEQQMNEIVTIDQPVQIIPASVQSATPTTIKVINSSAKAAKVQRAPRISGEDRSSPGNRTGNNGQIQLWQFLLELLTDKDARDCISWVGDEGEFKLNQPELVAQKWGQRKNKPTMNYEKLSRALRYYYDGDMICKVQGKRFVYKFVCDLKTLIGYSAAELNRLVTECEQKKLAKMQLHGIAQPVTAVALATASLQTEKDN
In short: as §1

ERG = molecular target: T4, ERG (Homo sapiens, UniProt P11308 1-479); conditions: protein: recombinant; tags: N-terminal GST; dsDNA, one strand shown
T4 sequence: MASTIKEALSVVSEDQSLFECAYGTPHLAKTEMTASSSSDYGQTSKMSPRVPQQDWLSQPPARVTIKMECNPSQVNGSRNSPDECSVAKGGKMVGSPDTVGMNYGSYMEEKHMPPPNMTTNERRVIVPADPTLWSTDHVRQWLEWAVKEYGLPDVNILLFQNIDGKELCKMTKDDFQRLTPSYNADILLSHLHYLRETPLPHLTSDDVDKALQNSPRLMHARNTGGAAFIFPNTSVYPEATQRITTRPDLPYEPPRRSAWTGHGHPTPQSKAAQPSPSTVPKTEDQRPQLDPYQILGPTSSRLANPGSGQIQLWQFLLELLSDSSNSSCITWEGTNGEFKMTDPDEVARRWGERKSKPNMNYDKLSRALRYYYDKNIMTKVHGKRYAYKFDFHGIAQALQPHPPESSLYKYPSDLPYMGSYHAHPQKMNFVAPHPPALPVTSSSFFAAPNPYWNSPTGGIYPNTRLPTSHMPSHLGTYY
In short: as §1

ELF1 = ELF1 (Homo sapiens, UniProt P32519 1-619); conditions: protein: recombinant; tags: N-terminal GST; dsDNA, one strand shown
In short: as §1

EHF = molecular target: T5, EHF (Homo sapiens, UniProt Q9NZC4 1-300); conditions: protein: recombinant; tags: N-terminal GST; dsDNA, one strand shown
T5 sequence: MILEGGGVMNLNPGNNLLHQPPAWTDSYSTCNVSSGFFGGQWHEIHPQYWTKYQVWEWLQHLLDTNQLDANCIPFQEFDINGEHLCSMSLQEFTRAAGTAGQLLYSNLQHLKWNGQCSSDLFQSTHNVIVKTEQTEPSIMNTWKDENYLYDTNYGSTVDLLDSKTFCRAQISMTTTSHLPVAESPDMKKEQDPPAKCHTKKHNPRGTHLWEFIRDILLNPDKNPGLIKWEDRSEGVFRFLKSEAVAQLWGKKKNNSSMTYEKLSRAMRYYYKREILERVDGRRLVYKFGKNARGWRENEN
In short: as §1

SPI1 = SPI1 (Homo sapiens, UniProt P17947 1-270); conditions: protein: recombinant; tags: N-terminal GST; dsDNA, one strand shown
In short: as §1

SPIB = SPIB (Homo sapiens, UniProt Q01892 1-262); conditions: protein: recombinant; tags: N-terminal GST; dsDNA, one strand shown
In short: as §1

ELK3 = molecular target: T6, ELK3 (Homo sapiens, UniProt P41970 1-407); conditions: protein: recombinant; tags: N-terminal GST; dsDNA, one strand shown
T6 sequence: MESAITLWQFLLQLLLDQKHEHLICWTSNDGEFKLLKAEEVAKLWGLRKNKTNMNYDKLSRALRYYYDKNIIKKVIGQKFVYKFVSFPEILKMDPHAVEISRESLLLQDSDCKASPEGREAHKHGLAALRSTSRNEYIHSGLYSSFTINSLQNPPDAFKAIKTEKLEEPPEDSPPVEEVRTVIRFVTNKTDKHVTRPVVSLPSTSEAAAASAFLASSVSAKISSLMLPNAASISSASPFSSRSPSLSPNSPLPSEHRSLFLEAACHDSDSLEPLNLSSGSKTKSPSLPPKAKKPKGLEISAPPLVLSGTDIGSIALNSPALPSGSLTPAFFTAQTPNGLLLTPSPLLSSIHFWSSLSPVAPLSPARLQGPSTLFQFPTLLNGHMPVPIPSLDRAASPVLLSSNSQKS
In short: as §1

FEV = molecular target: T7, FEV (Homo sapiens, UniProt Q99581 1-238); conditions: protein: recombinant; tags: N-terminal GST; dsDNA, one strand shown
T7 sequence: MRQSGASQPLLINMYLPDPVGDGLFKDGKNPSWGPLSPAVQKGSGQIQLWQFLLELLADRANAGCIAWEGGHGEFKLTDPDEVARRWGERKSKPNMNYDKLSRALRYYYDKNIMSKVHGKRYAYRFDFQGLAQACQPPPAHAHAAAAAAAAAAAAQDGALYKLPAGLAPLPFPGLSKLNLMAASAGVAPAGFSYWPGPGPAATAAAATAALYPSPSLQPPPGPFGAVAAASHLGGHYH
In short: as §1

ETV5 = ETV5 (Homo sapiens, UniProt P41161 1-510); conditions: protein: recombinant; tags: N-terminal GST; dsDNA, one strand shown
In short: as §1

HSF1 = HSF1 (Homo sapiens, UniProt Q00613 1-529); conditions: protein: recombinant; tags: N-terminal GST; chain copies: 3; dsDNA, one strand shown
In short: as §1

SPIC = molecular target: T8, SPIC (Homo sapiens, UniProt Q8N5J4 1-248); conditions: protein: recombinant; tags: N-terminal GST; dsDNA, one strand shown
T8 sequence: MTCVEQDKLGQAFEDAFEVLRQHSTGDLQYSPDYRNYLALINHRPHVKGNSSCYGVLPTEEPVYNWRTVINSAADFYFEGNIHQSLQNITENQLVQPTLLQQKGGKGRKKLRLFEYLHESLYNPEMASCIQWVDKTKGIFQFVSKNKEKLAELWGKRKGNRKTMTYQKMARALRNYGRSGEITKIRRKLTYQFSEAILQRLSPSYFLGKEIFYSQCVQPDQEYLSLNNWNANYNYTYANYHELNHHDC
In short: as §1

ELF4 = ELF4 (Homo sapiens, UniProt Q99607 1-663); conditions: protein: recombinant; tags: N-terminal GST; dsDNA, one strand shown
In short: as §1

ELK4 = molecular target: T9, ELK4 (Homo sapiens, UniProt P28324-2 1-405); conditions: protein: recombinant; tags: N-terminal GST; dsDNA, one strand shown
T9 sequence: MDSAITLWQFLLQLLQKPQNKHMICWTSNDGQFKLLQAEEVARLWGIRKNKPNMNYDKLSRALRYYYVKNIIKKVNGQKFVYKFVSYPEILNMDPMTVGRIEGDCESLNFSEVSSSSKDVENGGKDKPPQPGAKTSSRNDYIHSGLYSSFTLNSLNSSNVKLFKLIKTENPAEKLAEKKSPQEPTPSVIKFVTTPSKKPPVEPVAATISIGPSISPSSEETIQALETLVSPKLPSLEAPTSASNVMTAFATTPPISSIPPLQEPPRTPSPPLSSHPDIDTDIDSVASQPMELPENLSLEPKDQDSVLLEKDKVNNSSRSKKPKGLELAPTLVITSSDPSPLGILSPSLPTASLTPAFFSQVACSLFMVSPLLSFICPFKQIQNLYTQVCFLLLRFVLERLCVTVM
In short: as §1

ETV2 = molecular target: T10, ETV2 (Homo sapiens, UniProt O00321 1-342); conditions: protein: recombinant; tags: N-terminal GST; dsDNA, one strand shown
T10 sequence: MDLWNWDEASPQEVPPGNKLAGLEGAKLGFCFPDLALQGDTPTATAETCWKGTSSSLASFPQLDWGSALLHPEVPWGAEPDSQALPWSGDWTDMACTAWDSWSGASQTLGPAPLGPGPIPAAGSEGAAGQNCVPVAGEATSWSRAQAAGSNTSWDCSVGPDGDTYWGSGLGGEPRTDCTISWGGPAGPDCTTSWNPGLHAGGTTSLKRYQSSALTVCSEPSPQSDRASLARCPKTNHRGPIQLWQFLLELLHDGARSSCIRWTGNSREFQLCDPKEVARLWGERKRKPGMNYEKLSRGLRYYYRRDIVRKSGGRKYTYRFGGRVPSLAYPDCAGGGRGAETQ
In short: as §1

ELF3 = molecular target: T11, ELF3 (Homo sapiens, UniProt P78545 1-371); conditions: protein: recombinant; tags: N-terminal GST; dsDNA, one strand shown
T11 sequence: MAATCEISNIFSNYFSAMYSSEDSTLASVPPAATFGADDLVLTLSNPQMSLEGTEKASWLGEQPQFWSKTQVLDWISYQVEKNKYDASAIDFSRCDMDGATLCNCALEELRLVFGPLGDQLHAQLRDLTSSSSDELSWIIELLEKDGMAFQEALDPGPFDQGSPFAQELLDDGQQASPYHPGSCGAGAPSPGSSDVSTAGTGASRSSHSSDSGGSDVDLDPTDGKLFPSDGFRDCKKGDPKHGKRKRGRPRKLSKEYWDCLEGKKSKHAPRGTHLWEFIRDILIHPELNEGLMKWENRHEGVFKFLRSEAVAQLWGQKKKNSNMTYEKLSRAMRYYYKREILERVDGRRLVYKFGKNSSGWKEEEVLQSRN
In short: as §1

CRX = CRX (Homo sapiens, UniProt O43186 1-299); conditions: protein: recombinant; tags: N-terminal GST; dsDNA, one strand shown
In short: as §1

ETV1 = ETV1 (Homo sapiens, UniProt P50549 1-477); conditions: protein: recombinant; tags: N-terminal GST; dsDNA, one strand shown
In short: as §1

CRX, sequence (O43186 whole entry): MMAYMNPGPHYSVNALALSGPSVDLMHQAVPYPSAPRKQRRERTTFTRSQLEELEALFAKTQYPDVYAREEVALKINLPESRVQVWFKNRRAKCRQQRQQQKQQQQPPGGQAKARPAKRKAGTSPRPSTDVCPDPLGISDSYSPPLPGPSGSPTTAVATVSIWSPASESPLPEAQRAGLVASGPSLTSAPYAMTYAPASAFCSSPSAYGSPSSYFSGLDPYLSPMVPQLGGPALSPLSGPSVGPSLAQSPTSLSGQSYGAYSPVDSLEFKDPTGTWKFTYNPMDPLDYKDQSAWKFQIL
ELF4, sequence (Q99607 whole entry): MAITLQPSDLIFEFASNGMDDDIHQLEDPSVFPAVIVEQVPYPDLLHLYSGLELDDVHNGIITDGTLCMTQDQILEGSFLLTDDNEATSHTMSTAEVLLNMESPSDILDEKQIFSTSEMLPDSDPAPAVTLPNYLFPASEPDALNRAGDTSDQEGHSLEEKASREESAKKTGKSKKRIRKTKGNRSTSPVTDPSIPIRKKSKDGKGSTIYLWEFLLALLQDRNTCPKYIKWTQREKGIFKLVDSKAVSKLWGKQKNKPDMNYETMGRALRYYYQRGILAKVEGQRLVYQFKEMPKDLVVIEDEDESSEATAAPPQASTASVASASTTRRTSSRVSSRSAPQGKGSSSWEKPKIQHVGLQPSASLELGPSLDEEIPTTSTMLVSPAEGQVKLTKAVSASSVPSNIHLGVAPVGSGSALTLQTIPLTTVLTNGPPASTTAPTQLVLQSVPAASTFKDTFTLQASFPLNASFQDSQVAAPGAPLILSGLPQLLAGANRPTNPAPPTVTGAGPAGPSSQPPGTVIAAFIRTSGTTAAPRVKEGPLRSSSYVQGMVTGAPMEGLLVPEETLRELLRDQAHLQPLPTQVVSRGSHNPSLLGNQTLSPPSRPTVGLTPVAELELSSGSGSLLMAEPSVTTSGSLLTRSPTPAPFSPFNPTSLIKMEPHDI
HSF1, sequence (Q00613 whole entry): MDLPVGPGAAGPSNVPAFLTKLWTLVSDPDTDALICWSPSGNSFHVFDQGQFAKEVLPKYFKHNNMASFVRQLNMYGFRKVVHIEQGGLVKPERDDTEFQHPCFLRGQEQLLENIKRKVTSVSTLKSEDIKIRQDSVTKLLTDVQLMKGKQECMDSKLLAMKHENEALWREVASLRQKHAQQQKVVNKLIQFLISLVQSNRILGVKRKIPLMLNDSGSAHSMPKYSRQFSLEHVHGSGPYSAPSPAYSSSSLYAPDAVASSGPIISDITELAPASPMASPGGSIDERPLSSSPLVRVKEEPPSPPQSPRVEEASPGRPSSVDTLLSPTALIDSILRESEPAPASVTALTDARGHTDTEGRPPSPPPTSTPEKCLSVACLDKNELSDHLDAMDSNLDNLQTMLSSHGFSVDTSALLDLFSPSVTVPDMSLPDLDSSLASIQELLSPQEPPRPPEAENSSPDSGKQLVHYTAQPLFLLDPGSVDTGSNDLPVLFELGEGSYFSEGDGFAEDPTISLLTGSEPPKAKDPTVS
ETV1, sequence (P50549 whole entry): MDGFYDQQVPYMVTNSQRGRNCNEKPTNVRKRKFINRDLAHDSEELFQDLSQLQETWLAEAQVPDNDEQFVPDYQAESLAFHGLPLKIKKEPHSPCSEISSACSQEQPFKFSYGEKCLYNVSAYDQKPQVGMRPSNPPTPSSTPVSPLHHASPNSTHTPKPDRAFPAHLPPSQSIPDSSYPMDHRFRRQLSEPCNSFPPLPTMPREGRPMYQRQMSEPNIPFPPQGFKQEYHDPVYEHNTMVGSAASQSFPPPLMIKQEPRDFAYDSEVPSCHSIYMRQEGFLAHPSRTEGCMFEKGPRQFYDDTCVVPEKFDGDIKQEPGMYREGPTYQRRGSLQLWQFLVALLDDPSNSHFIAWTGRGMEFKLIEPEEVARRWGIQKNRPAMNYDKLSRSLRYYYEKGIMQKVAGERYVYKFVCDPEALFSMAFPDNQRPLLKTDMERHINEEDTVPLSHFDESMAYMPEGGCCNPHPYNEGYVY
ETV5, sequence (P41161 whole entry): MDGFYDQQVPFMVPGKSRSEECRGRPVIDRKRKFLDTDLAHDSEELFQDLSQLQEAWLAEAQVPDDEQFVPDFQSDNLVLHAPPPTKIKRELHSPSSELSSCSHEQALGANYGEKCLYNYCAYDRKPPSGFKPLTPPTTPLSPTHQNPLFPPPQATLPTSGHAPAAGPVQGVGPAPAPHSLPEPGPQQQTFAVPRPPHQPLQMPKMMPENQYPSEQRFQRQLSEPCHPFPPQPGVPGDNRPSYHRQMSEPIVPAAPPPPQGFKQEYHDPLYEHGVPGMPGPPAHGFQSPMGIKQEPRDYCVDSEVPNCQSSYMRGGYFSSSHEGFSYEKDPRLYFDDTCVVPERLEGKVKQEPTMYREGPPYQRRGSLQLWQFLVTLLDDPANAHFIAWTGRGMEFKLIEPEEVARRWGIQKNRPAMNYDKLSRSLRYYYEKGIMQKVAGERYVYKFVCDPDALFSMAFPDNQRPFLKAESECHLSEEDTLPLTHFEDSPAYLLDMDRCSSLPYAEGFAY
ELF1, sequence (P32519 whole entry): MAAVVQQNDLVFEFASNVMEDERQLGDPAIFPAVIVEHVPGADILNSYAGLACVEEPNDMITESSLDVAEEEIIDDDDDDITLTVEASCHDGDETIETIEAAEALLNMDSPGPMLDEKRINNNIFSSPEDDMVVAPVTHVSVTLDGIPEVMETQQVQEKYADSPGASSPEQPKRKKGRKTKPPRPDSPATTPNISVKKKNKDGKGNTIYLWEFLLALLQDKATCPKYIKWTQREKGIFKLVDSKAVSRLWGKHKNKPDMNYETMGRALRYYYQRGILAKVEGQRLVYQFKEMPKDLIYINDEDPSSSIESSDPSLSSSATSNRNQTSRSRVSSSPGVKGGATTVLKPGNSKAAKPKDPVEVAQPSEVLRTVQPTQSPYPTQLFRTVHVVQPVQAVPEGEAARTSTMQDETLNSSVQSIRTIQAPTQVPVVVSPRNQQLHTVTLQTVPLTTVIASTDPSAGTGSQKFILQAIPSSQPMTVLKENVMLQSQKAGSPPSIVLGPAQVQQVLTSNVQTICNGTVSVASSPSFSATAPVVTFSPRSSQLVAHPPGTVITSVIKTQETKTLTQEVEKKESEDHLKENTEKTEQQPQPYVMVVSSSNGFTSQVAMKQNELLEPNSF
SPIB, sequence (Q01892 whole entry): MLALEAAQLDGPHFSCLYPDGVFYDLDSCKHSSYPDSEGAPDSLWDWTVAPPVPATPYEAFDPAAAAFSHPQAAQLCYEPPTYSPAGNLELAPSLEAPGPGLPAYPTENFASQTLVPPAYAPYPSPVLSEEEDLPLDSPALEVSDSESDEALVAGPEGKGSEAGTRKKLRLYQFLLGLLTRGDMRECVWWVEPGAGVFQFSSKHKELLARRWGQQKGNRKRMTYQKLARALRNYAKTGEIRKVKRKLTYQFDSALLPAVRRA

CTTCAG
binding signal (FLI1): 1.34 fold enrichment (6-mer frequency, TF over GST control) | binding signal (ELK1): 1.25 fold enrichment (6-mer frequency, TF over GST control) | binding signal (GABPA): 1.3 fold enrichment (6-mer frequency, TF over GST control) | binding signal (ERG): 1.32 fold enrichment (6-mer frequency, TF over GST control) | binding signal (ELF1): 1.36 fold enrichment (6-mer frequency, TF over GST control) | binding signal (EHF): 1.34 fold enrichment (6-mer frequency, TF over GST control) | binding signal (SPI1): 1.29 fold enrichment (6-mer frequency, TF over GST control) | binding signal (SPIB): 1.28 fold enrichment (6-mer frequency, TF over GST control) | binding signal (ELK3): 1.34 fold enrichment (6-mer frequency, TF over GST control) | binding signal (FEV): 1.26 fold enrichment (6-mer frequency, TF over GST control) | binding signal (ETV5): 1.21 fold enrichment (6-mer frequency, TF over GST control) | binding signal (HSF1): 1.23 fold enrichment (6-mer frequency, TF over GST control) | binding signal (SPIC): 1.26 fold enrichment (6-mer frequency, TF over GST control) | binding signal (ELF4): 1.34 fold enrichment (6-mer frequency, TF over GST control) | binding signal (ELK4): 1.41 fold enrichment (6-mer frequency, TF over GST control) | binding signal (ETV2): 1.23 fold enrichment (6-mer frequency, TF over GST control) | binding signal (ELF3): 1.39 fold enrichment (6-mer frequency, TF over GST control) | binding signal (CRX): 1.16 fold enrichment (6-mer frequency, TF over GST control) | binding signal (ETV1): 1.33 fold enrichment (6-mer frequency, TF over GST control)

Source: PMC7862700, “An all-to-all approach to the identification of sequence-specific readers for epigenetic DNA modifications on cytosine”
